# Measurements published in the supplement of paper PMC4166925.
# ± gives the standard deviation of the averaged measurements. The full ranking holds about 33,000 sequences; the median of “E-score (dimensionless, -0.5 to 0.5)” is about -0.049, and the highest 2% start at about 0.37. Shown is part of a subset that was picked to be rich in the highest values.
# System: T1, PmTbr T-box DNA-binding domain (GST fusion)
# T1 sequence: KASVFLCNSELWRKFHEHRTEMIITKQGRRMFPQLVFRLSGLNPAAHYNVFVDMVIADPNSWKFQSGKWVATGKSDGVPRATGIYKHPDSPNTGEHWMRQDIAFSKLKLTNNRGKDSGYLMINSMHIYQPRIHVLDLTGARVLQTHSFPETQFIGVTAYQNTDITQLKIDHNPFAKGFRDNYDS
# Experiment: PBM E-score of 8-mer (E-score (dimensionless, -0.5 to 0.5)); Tbr is Tbrain of the sea star Patiria miniata (Pm) or the sea urchin Strongylocentrotus purpuratus (Sp); higher = stronger binding preference
# Settings: the construct has about 5 more residues each side
# Outline: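 Using the Universal PBM Analysis Suite, every ungapped 8-mer received an enrichment E-score averaged over duplicate arrays. Probe intensities came from double-stranded Universal Agilent oligonucleotide arrays incubated with 200 nM GST-fused Tbr T-box DNA-binding domain in PBS (pH 7.5). That protein was expressed in BL21 E. coli at 20 °C and purified by glutathione affinity chromatography.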
row,Sequence,PBM E-score of 8-mer
1,AAGTGCCC,-0.143 ± 0.0036
2,CGTTAACG,0.266 ± 0.015
3,AGCGTCCT,-0.167 ± 0.046
4,AGGCGTGG,0.265 ± 0.016
5,AAGTGACA,0.458 ± 0.0065
6,AACCTTTC,-0.105 ± 0.047
7,ACAAGTGG,0.375 ± 0.017
8,CGTGGCTA,-0.139 ± 0.056
9,CATCTGCC,-0.176 ± 0.007
10,CTCTGTGC,-0.0888 ± 0.082
11,CGTGTCTA,0.0962 ± 0.0027
12,GGAACTCC,-0.22 ± 0.083
13,CTTTTCTA,0.0811 ± 0.085
14,CAGCATTA,-0.0723 ± 0.024
15,CGATGTCA,0.0984 ± 0.03
16,ATGTGCTG,0.1768 ± 0.001
17,CTGTCGCA,0.224 ± 0.064
18,CGTTCAAG,-0.177 ± 0.028
19,GGGTGTCA,0.472 ± 0.0071
20,CAACTGTG,0.231 ± 0.015
21,ACCGTCGT,0.162 ± 0.045
22,AGATAGTC,-0.0975 ± 0.03
23,ACTGTTAC,0.118 ± 0.043
24,ACACACAA,0.0649 ± 0.066
25,GCTAACAA,0.252 ± 0.013
26,AATCACAA,0.199 ± 0.0027
27,AGTGACAC,0.44 ± 0.0087
28,ACTTTTCT,0.0687 ± 0.099
